Data from PubChem BioAssay AID1159580 (chemical genetic matrix, 2015).
Where “and” joins values, the source holds several entries; their conditions need not be identical. Equal values may be shown once. The campaign covered roughly 5,500 compounds. About 2,000 (36%) were called active. Not shown: some 18% with an inconclusive outcome. No stated cut-off is given here; in the data, active means normalized growth mostly below about 0.91 (no sharp cut-off); inconclusive means no clear call, values can overlap the other calls; inactive means mostly above about 0.92. This is one part of the list.

Assay: chemical genetic growth profiling, strain panel (AID 1159580);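 further: tested at 20 µM; growth read once vehicle control cultures reached saturation at 30 °C; 1 = growth at the plate median or of vehicle wells; lower values mean less growth of the strain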
Conditions: S. cerevisiae deletion strains, growth OD

Measured: normalized growth

CC(=O)N=c1sc(S(N)(=O)=O)nn1C
inactive: locus YAL013W, strain DEP1, hits give low values 1.01 | locus YAL021C, strain ccr4, hits give low values 1.01 | locus YAL026C, strain drs2, hits give low values 1.01 | locus YAL030W, strain snc1, hits give low values 1 | locus YBL061C, strain skt5, hits give low values 1.01 | locus YBR009C, strain hhf1, hits give low values 1 | locus YBR021W, strain FUR4, hits give low values 1.02 | locus YBR023C, strain chs3, hits give low values 1.01 | locus YBR171W, strain sec66, hits give low values 1.03 | locus YBR229C, strain ROT2, hits give low values 1.01 | locus YBR231C, strain swc5, hits give low values 1.02 | locus YBR279W, strain paf1, hits give low values 1.01 | locus YCL011C, strain gbp2, hits give low values 1.01 | locus YCL016C, strain dcc1, hits give low values 1.01 | locus YCL029C, strain bik1, hits give low values 0.995 | locus YCL061C, strain MRC1, hits give low values 1.01 | locus YCL069W, strain vba3, hits give low values 1.01 | locus YCR088W, strain abp1, hits give low values 1.01 | locus YDL005C, strain med2, hits give low values 1.01 | locus YDL035C, strain GPR1, hits give low values 1.03 | locus YDL040C, strain nat1, hits give low values 0.999 | locus YDL074C, strain BRE1, hits give low values 0.995 | locus YDL101C, strain DUN1, hits give low values 1.01 | locus YDL134C, strain PPH21, hits give low values 1.02 | locus YDL185W, strain tfp1, hits give low values 1.01 | locus YDL192W, strain arf1, hits give low values 1.01 | locus YDR001C, strain nth1, hits give low values 1 | locus YDR069C, strain doa4, hits give low values 1.01 | locus YDR101C, strain arx1, hits give low values 1 | locus YDR137W, strain rgp1, hits give low values 1.04 | locus YDR150W, strain NUM1, hits give low values 1 | locus YDR159W, strain sac3, hits give low values 0.998 | locus YDR162C, strain NBP2, hits give low values 1.02 | locus YDR195W, strain ref2 0.991 | locus YDR297W, strain sur2, hits give low values 1 | locus YDR318W, strain mcm21, hits give low values 1.02 | locus YDR334W, strain swr1, hits give low values 1.01 | locus YDR335W, strain msn5, hits give low values 1.01 | locus YDR388W, hits give low values 1.01 | locus YDR392W, strain spt3, hits give low values 1.02 | locus YDR502C, strain sam2, hits give low values 0.998 | locus YEL003W, strain gim4, hits give low values 1.01 | locus YEL037C, strain rad23, hits give low values 1 | locus YEL061C, strain CIN8 (second series), hits give low values 1.01 | locus YEL061C, strain CIN8, hits give low values 1 | locus YER015W, strain faa2, hits give low values 0.989 | locus YER016W, strain bim1, hits give low values 1.01 | locus YER110C, hits give low values 1.02 | locus YER111C, strain swi4, hits give low values 0.994 | locus YER155C, strain BEM2 (second series), hits give low values 1.02 | locus YER155C, strain BEM2, hits give low values 1 | locus YER167W, strain BCK2, hits give low values 1.02 | locus YFR010W, strain ubp6, hits give low values 1.02 | locus YGL078C, strain dbp3, hits give low values 1 | locus YGL086W, strain mad1, hits give low values 0.998 | locus YGL167C, strain pmr1, hits give low values 1.01 | locus YGL173C, strain kem1, hits give low values 1.01 | locus YGL227W, strain vid30, hits give low values 1.01 | locus YGL240W, strain doc1, hits give low values 1.03 | locus YGL248W, strain PDE1, hits give low values 0.997 | locus YGL253W, strain hxk2, hits give low values 1.02 | locus YGR135W, strain pre9, hits give low values 1.06 | locus YGR252W, strain gcn5, hits give low values 1.01 | locus YHR013C, strain ard1, hits give low values 1.03 | locus YHR027C, strain rpn1, hits give low values 1.02 | locus YHR030C, strain SLT2, hits give low values 1 and 1.06 | locus YHR079C, strain IRE1 (second series), hits give low values 1.01 | locus YHR079C, strain IRE1, hits give low values 1.06 | locus YHR094C, strain hxt1, hits give low values 1.01 | locus YHR129C, strain ARP1, hits give low values 1.02 | locus YHR142W, strain chs7, hits give low values 1.02 | locus YHR200W, strain rpn10, hits give low values 1.01 | locus YIL066C, strain RNR3, hits give low values 1 | locus YIL073C, strain SPO22, hits give low values 1.07 | locus YIL125W, strain kgd1, hits give low values 0.997 | locus YIR030C, strain dcg1, hits give low values 0.996 | locus YJL092W, strain hpr5, hits give low values 1.02 | locus YJL095W, strain BCK1 (second series), hits give low values 1.01 | locus YJL095W, strain BCK1, hits give low values 0.989 and 1.05 | locus YJL115W, strain asf1, hits give low values 1.01 | locus YJL129C, strain trk1, hits give low values 1 | locus YJL134W, strain LCB3, hits give low values 1.01 | locus YJL154C, strain vps35, hits give low values 1 | locus YJL164C, strain tpk1, hits give low values 1.01 | locus YJL166W, strain qcr8, hits give low values 0.998 | locus YJL168C, strain set2, hits give low values 1.01 | locus YJL187C, strain SWE1 (second series), hits give low values 0.984 | locus YJL187C, strain SWE1, hits give low values 1.01 | locus YJR043C, strain POL32, hits give low values 0.986 | locus YJR066W, strain TOR1, hits give low values 0.984
